# According to PubChem BioAssay:
# Activity calls are given as the source filed them.
# Key:
# [1] = binders of probe aFSTL3 on microarray, primary screen, stem cell growth factor project, biochemical, small-molecule microarray, fluorescence 635/667 (AID 1064); conditions: higher = more signal;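 further: measures binding of the biotinylated anti-FSTL3 antibody to printed compounds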
# [2] = binders from COS7 lysate, DM2A8 probe, primary screen, torsin A project, cell lysate, small-molecule microarray, fluorescence 635/667 (AID 1065); conditions: higher = more signal, COS7 lysate expressing mutant human TOR1A
# [3] = binders of probe aFGF2 on microarray, primary screen, stem cell growth factor project, biochemical, small-molecule microarray, fluorescence 635/667 (AID 1067); conditions: higher = more signal;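 further: measures binding of biotinylated aFGF2 protein to printed compounds on slides; z-score merges feature fluorescence and signal-to-noise across triplicate slides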
# [4] = binders of probe aFGF10 on microarray, primary screen, stem cell growth factor project, biochemical, small-molecule microarray, fluorescence 635/667 (AID 1071); conditions: higher = more signal;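 further: score merges 667 nm spot intensity and signal to noise from triplicate slides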
# [5] = target: Neurogenic locus notch homolog protein 2 (Homo sapiens) (UniProt Q04721); assay: Notch2 binders on small-molecule microarrays, primary screen, biochemical, small-molecule microarray, 635 nm fluorescence, stem cell growth factors (AID 1073); conditions: Notch2 binding, higher = more signal
# Sequence of Neurogenic locus notch homolog protein 2 (Homo sapiens) (Q04721 whole entry, looked up, canonical isoform): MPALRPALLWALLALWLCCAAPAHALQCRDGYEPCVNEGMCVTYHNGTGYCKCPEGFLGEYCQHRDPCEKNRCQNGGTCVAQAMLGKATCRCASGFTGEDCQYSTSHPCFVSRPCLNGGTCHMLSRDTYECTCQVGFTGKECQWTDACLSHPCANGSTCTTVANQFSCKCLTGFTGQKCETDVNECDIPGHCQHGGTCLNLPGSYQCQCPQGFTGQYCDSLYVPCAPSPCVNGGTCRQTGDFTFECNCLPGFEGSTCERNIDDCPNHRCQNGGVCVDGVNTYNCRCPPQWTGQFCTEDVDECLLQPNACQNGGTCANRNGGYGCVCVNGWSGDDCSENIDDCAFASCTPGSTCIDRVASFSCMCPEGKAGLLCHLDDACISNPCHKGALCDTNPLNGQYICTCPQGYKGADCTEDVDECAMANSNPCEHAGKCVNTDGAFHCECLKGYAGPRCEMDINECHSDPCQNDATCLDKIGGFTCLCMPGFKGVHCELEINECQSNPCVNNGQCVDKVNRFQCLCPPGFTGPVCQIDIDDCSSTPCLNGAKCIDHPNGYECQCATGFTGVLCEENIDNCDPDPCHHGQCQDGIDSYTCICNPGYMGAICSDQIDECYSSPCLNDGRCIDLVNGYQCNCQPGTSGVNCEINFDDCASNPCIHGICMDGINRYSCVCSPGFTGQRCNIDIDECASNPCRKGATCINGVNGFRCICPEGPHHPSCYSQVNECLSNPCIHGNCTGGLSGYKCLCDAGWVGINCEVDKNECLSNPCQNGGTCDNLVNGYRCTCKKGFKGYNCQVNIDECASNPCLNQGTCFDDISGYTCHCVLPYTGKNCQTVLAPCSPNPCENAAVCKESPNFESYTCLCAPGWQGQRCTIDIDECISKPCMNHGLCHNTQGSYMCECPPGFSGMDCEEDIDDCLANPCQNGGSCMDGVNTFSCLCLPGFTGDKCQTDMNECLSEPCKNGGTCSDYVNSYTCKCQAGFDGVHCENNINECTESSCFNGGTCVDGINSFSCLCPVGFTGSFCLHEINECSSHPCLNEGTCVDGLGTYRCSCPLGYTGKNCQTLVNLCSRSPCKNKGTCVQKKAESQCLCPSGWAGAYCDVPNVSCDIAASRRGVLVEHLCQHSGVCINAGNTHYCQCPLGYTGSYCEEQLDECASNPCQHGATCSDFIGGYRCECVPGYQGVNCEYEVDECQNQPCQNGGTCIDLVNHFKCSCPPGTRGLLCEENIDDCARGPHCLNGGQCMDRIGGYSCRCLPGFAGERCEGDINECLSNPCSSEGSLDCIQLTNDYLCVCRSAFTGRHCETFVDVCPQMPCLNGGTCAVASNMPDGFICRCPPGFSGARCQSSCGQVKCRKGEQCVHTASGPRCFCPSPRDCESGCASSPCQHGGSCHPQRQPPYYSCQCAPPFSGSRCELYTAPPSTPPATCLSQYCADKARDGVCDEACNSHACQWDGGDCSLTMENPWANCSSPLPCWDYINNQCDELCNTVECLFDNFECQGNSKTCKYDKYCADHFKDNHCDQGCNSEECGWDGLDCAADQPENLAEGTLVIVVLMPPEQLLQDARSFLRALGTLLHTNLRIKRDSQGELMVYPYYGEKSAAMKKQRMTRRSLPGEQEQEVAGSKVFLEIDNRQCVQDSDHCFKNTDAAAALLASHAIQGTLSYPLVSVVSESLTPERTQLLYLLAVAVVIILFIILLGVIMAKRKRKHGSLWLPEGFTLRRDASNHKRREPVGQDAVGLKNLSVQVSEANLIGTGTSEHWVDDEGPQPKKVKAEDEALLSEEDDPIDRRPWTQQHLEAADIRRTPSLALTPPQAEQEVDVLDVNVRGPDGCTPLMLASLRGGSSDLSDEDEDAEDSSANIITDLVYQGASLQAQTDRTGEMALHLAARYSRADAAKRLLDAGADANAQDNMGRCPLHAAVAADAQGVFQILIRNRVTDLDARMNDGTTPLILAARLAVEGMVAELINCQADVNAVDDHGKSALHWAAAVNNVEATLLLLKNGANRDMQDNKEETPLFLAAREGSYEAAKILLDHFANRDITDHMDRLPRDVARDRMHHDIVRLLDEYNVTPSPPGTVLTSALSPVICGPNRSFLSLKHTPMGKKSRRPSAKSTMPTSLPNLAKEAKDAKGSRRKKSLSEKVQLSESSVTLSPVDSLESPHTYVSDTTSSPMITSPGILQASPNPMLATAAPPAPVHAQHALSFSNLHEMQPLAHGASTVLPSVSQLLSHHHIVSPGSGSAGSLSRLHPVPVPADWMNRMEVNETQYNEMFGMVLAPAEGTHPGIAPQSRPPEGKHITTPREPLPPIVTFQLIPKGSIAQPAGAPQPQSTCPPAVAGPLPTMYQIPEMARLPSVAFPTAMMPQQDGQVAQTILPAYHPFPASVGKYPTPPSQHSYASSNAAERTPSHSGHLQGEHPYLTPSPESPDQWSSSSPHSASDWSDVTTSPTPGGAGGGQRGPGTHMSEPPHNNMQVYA
# [6] = target: Pro-neuregulin-1, membrane-bound isoform (Homo sapiens) (UniProt Q02297); assay: NRG1 binders on small-molecule microarrays, primary screen, psychiatric disease protein project, biochemical, small-molecule microarray, fluorescence 635/667 (AID 1075); conditions: NRG1 binding, 635 nm fluorescence, higher = more signal;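 further: score combines 667 nm spot fluorescence with signal to noise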
# Sequence of Pro-neuregulin-1, membrane-bound isoform (Homo sapiens) (Q02297 whole entry, looked up, the tested form may be a part, canonical isoform): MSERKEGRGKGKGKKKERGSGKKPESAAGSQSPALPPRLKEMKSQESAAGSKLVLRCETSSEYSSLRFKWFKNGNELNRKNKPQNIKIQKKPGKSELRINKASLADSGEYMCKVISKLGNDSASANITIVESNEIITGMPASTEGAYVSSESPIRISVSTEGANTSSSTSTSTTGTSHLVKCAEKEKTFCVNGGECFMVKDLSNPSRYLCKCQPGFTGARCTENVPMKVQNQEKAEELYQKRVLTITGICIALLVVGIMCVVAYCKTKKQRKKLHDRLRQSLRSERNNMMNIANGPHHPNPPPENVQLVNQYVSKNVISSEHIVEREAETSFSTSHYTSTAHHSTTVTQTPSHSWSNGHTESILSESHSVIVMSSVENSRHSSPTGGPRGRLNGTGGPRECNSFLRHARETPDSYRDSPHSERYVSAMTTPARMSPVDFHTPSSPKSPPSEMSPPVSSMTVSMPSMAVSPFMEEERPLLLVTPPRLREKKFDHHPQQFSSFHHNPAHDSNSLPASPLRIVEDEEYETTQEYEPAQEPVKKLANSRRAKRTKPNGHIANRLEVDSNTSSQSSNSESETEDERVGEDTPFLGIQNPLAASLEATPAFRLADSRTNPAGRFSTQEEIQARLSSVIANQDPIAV
# [7] = test system: Neuregulin-1 EGF-like domain; assay: binders of neuregulin-1 EGF-like domain, primary screen, biochemical, small-molecule microarray, 635 nm fluorescence (AID 1081); conditions: small-molecule microarray binding, higher = more signal;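 further: binding of the protein to compounds printed on small-molecule microarray slides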
# [8] = FRG1 promoter luciferase signal modulators, primary screen, FRG1 inhibition for FSHD, cell-based, C2C12 myotubes, firefly/Renilla luciferase, luminescence (AID 1084); conditions: higher = more signal, called active from +8 up or from −8 down
# [9] = binders of probe aFST on microarray, primary screen, stem cell growth factor project, biochemical, small-molecule microarray, fluorescence 635/667 (AID 1086); conditions: higher = more signal;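 further: score merges 667 nm fluorescence with signal-to-noise of each printed compound spot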
# [10] = binders of probe aHhip on microarray, primary screen, stem cell growth factor project, biochemical, small-molecule microarray, fluorescence 635/667 (AID 1087); conditions: higher = more signal;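 further: score merges spot fluorescence at 667nm with spot signal to noise ratio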
# [11] = test system: PRMT1 (protein arginine N-methyltransferase 1); assay: PRMT1 binders on small-molecule microarrays, primary screen, biochemical, small-molecule microarray, 635 nm fluorescence (AID 1088); conditions: small-molecule microarray binding, higher = more signal;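 further: binding of Prmt1 protein to compounds spotted on small-molecule microarray slides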
# [12] = yeast growth modulation, basal conditions, primary screen, YJM789 clinical isolate, OD600, 24 h (AID 1089);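 further: growth of clinical yeast isolate S. cerevisiae YJM 789 seeded 1000 cells per well; test concentration not given here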; conditions: S. cerevisiae YJM789 growth, higher = more signal, called active from +8 up or from −8 down
# [13] = fission yeast growth modulation, primary screen, strain 972, OD600, 24 h, no modulator (AID 1090);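 further: basal condition with compound alone and no growth modifier present; test concentration not given here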; conditions: S. pombe 972 growth, higher = more signal, called active from +8 up or from −8 down
# [14] = S. cerevisiae growth modulation with rapamycin, primary screen, strain BY4716, OD600, 96 h (AID 1091); conditions: higher = more signal, called active from +8 up or from −8 down; further: test concentration not given here
# [15] = target: Torsin-1A-interacting protein 2 (Homo sapiens) (UniProt Q8NFQ8); assay: LULL1 binders on small-molecule microarray, primary screen, cell lysate, human LULL1 lysate, 635/667 nm fluorescence (AID 1092); conditions: hLULL1 lysate binding, 635 nm fluorescence, higher = more signal;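 further: probe is lysate of COS7 cells overexpressing human LULL1; score merges per-feature 667 nm fluorescence with signal-to-noise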
# Sequence of Torsin-1A-interacting protein 2 (Homo sapiens) (Q8NFQ8 whole entry, looked up): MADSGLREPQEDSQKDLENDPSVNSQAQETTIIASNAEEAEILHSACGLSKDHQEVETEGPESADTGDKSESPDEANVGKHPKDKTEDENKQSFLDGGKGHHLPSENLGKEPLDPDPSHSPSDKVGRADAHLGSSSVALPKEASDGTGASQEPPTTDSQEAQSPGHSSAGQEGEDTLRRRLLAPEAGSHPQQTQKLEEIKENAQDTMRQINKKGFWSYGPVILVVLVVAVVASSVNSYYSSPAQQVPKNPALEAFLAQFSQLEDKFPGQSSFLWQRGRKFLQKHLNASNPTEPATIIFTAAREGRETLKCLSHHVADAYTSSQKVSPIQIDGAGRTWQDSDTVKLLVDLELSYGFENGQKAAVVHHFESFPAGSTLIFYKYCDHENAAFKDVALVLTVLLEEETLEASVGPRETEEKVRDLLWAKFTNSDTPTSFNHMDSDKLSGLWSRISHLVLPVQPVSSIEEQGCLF
# [16] = E. coli growth modulation, two-sided OD650, primary screen, E. coli filamentation project, strain DRC41, 24 h (AID 1093); conditions: OD650, 24 h, higher = more signal, called active from +8 up or from −8 down;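 further: MC1000 strain lacking acrAB efflux and sulA so SOS filamentation is blocked; test concentration not given here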
# [17] = small-molecule microarray binders of probe aLefty2, primary screen, biochemical, biotinylated probe, 635/667 nm fluorescence (AID 1094); conditions: higher = more signal;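 further: score merges spot fluorescence near 667 nm with spot signal-to-noise ratio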
# [18] = test system: Noggin (protein binding on small-molecule microarray); assay: Noggin binders on small-molecule microarray, primary screen, biochemical, 635/667 nm fluorescence (AID 1095); conditions: 635 nm fluorescence, higher = more signal;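 further: score merges 667 nm feature fluorescence with signal to noise over triplicate slides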
# [19] = target: Neurogenic locus notch homolog protein 3 (Homo sapiens) (UniProt Q9UM47); assay: NOTCH3 binders on small-molecule microarray, primary screen, biochemical, 635/667 nm fluorescence (AID 1096); conditions: NOTCH3 binding, 635 nm fluorescence, higher = more signal
# [20] = small-molecule microarray binders of probe aEGFR, primary screen, biochemical, biotinylated probe, 635/667 nm fluorescence (AID 1097); conditions: higher = more signal;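 further: probe is a biotinylated anti-EGFR antibody binding compounds printed on slides; score combines fluorescence near 667 nm and signal to noise of each spot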
Compound,composite z-score [1],composite z-score [2],composite z-score [3],composite z-score [4],composite z-score [5],composite z-score [6],composite z-score [7],z-score [8],composite z-score [9],composite z-score [10],composite z-score [11],z-score [12],z-score [13],z-score [14],composite z-score [15],z-score [16],composite z-score [17],composite z-score [18],composite z-score [19],composite z-score [20]
O=C1[C@H]2CCn3c(=O)n(Cc4cc5c(cc4Cl)OCO5)c(=O)n3[C@H]2[C@H](O)[C@@H]2O[C@H]12,1.24,-0.0222,-0.162,-0.244,-0.382,-0.156,0.801,-0.162 (inactive),-0.332,0.0156,-0.0582,0.821 (inactive),-0.315 (inactive),-0.224 (inactive),-0.297,0.662 (inactive),-0.255,0.27,-0.802,-0.173
CCN1C(=O)[C@H]2[C@H]3[C@H](O)[C@H](O)CC(=NOC[C@@H](O)COCc4ccco4)[C@H]3CC[C@H]2C1=O,-0.905,2.38,-0.318,-1.68,-0.886,-0.502,0.456,-0.172 (inactive),-0.104,0.0578,1.21,-0.0365 (inactive),-0.258 (inactive),-0.0439 (inactive),0.327,0.316 (inactive),-0.339,1.79,0.0738,-0.099
COC(=O)[C@H](CCSC)NC(=O)CC=C[C@@H](C)CO,-0.738,2.66,-0.123,0.708,0.175,-0.399,0.818,-0.202 (inactive),0.325,0.484,1.53,0.0662 (inactive),0.319 (inactive),0.451 (inactive),1.3,0.612 (inactive),-0.0944,1.54,0.703,0.493
O=C1C2=CC[C@H]3C(=O)N(C4CCCCC4)C(=O)[C@H]3[C@H]2[C@H](O)[C@@H]2O[C@H]12,-0.115,-2.14,-0.162,-0.179,-0.423,-0.0738,-0.515,11.5 (active),-0.5,-0.164,-0.642,-0.163 (inactive),-6.78 (inactive),-1.25 (inactive),0.821,-0.391 (inactive),-0.196,-0.725,-1.63,-0.0389
COC(=O)CC=C[C@@H](C)[C@@H](C=NOC[C@@H](C)[C@H](OCc1ccccc1)C(C)C)NS(=O)(=O)c1ccc(C)cc1,-0.433,0.142,-0.0633,-0.0494,-0.801,-0.267,-0.332,0.539 (inactive),-0.0646,-0.0003,0.123,-0.161 (inactive),1.53 (inactive),0.227 (inactive),0.0335,-1.42 (inactive),-0.27,0.452,-1.44,-0.142
CSCC[C@@H]1NC(=O)CC=C[C@@H](C)COC(=O)[C@H](C)COC1=O,-1.1,2.81,-0.355,-1.11,-0.979,-1.94,-0.169,-1.13 (inactive),-0.242,0.487,1.53,-2.12 (inactive),-1.99 (inactive),-0.894 (inactive),-0.265,0.453 (inactive),-0.295,2.11,0.883,0.702
CO[C@H]1COC(=O)CC=C[C@@H](C)COC(=O)[C@H]2CCCN2C(=O)CC=C[C@H]1C,-0.867,2.36,-0.147,-0.103,-0.315,-0.278,1.06,-0.352 (inactive),0.0653,0.445,1.55,0.591 (inactive),-0.74 (inactive),0.0488 (inactive),0.128,0.457 (inactive),-0.194,1.86,-0.341,0.0129
COc1ccc(COC(=O)NN=C2C[C@@H](O)[C@@H](O)[C@@H]3[C@@H]4C(=O)N([C@@H](C)c5ccccc5)C(=O)[C@@H]4CC[C@H]23)cc1,1.87,0.287,-0.0614,-0.129,-0.249,-0.413,-0.592,-0.797 (inactive),0.951,-0.226,-0.517,-0.21 (inactive),-0.0145 (inactive),-0.556 (inactive),0.621,0.92 (inactive),0.484,-0.245,-0.184,-0.137
CCc1cc2c(nc1CC)CCN(CCC(C)=NOC[C@@H](C)[C@H](OCc1ccccc1)C(C)C)C2,-0.251,-0.176,-0.226,-1.25,-1.17,-0.769,-0.47,-0.856 (inactive),-1.36,-0.132,0.0757,-2.41 (inactive),-4.16 (inactive),-1.32 (inactive),0.198,-0.966 (inactive),-0.224,-0.249,-1.38,-0.25
COC(=O)CC=C[C@@H](C)[C@@H](C=NOC[C@@H](O)COCc1ccco1)NS(=O)(=O)c1ccc(C)cc1,-0.568,0.9,-0.162,-0.28,-0.572,-0.767,-0.929,0.184 (inactive),-0.0225,-0.0237,0.0315,0.0457 (inactive),1.02 (inactive),0.0521 (inactive),-1.12,0.835 (inactive),-0.202,0.704,-0.834,-0.195
